What all share (assay): DAPPL (digital affinity profiling via proximity ligation, sequencing); 10 mM Tris-HCl pH 7.5, 50 mM NaCl, 1 mM DTT, 4% glycerol, room temperature, 30 min; GST-TFs on glutathione beads, 16-mer random dsDNA library, 0.1% formaldehyde crosslink after washing; high values mean tight binding
Experiment [1] addresses T1, FEV (Homo sapiens, UniProt Q99581 1-238).
T1 sequence: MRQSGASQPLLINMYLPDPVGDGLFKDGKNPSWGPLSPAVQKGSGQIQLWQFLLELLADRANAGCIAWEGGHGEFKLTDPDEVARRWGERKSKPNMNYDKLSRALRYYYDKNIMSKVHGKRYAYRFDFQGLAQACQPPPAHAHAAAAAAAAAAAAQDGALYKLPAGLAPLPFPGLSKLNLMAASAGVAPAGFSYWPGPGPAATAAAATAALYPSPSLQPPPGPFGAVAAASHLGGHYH
To be noted: protein: recombinant; tags: N-terminal GST; dsDNA, one strand shown. The gist of the method:
(§1)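 Human transcription factors were made in yeast as GST fusions, captured on glutathione beads and barcoded with DNA. With a tag-only sample included, the pool was incubated with 200 nmole of a random double-stranded 16-mer DNA library in Tris/NaCl/DTT/glycerol buffer at room temperature for 30 min, then crosslinked with 0.1% formaldehyde after washing, ligated by proximity, amplified and sequenced. For binding signal, each hexamer's read frequency for a factor is divided by its frequency for the tag-only sample.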

The target of experiment [2] is ETV5 (Homo sapiens, UniProt P41161 1-510). To be noted: protein: recombinant; tags: N-terminal GST; dsDNA, one strand shown. The gist of the method: as §1
The target of experiment [3] is HSF1 (Homo sapiens, UniProt Q00613 1-529). Particulars: protein: recombinant; tags: N-terminal GST; chain copies: 3; dsDNA, one strand shown. In short, it runs like this:
as §1

Experiment [4] deals with T2, SPIC (Homo sapiens, UniProt Q8N5J4 1-248).
T2 sequence: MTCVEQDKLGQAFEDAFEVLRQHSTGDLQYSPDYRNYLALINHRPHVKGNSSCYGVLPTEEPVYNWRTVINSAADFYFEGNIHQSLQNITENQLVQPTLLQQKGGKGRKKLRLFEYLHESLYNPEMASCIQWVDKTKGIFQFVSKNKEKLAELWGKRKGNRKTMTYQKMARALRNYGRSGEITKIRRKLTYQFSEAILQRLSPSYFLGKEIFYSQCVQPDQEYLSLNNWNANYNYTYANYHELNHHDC
To be noted: protein: recombinant; tags: N-terminal GST; dsDNA, one strand shown. The gist of the method:
as §1

For experiment [5], the target named is ELF4 (Homo sapiens, UniProt Q99607 1-663). Particulars: protein: recombinant; tags: N-terminal GST; dsDNA, one strand shown. In short, it runs like this:
as §1

Experiment [6] addresses T3, ELK4 (Homo sapiens, UniProt P28324-2 1-405).
T3 sequence: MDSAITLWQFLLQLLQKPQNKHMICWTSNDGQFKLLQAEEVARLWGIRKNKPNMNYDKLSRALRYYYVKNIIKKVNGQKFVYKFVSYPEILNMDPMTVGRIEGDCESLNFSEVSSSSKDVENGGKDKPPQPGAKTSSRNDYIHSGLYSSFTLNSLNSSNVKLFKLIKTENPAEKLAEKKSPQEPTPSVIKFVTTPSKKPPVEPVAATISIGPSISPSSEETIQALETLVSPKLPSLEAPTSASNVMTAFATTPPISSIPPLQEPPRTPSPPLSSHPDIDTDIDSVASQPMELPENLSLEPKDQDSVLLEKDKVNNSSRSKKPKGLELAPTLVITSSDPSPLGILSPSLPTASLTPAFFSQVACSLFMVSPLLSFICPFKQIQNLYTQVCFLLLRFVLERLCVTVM
To be noted: protein: recombinant; tags: N-terminal GST; dsDNA, one strand shown. The gist of the method: as §1

The target of experiment [7] is T4, ETV2 (Homo sapiens, UniProt O00321 1-342).
T4 sequence: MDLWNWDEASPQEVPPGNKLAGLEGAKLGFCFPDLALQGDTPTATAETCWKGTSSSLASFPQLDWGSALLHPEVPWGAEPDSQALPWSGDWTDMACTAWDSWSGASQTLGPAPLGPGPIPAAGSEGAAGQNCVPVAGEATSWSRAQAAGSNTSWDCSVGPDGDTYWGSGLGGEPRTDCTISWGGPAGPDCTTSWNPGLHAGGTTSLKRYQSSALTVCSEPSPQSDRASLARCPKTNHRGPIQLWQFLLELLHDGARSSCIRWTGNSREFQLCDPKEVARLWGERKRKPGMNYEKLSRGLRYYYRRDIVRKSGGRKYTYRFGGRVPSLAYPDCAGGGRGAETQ
To be noted: protein: recombinant; tags: N-terminal GST; dsDNA, one strand shown. The gist of the method: as §1

The target of experiment [8] is T5, ELF3 (Homo sapiens, UniProt P78545 1-371).
T5 sequence: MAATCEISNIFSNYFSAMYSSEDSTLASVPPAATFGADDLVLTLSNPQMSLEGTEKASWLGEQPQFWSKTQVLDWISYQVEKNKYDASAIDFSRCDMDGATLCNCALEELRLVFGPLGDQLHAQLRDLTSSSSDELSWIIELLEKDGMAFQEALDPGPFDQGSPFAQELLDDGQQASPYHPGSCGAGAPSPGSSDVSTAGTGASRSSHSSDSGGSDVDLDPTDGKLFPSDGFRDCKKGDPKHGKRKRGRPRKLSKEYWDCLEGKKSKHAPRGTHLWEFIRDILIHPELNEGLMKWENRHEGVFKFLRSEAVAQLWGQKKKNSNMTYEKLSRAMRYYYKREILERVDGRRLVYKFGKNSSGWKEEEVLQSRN
Particulars: protein: recombinant; tags: N-terminal GST; dsDNA, one strand shown. The gist of the method: as §1

Experiment [9] has as its target CRX (Homo sapiens, UniProt O43186 1-299). To be noted: protein: recombinant; tags: N-terminal GST; dsDNA, one strand shown. In short, it runs like this: as §1
The target of experiment [10] is ETV1 (Homo sapiens, UniProt P50549 1-477). To be noted: protein: recombinant; tags: N-terminal GST; dsDNA, one strand shown. The gist of the method:
as §1

Experiment [11] concerns the target T6, ERF (Homo sapiens, UniProt P50548 1-548).
T6 sequence: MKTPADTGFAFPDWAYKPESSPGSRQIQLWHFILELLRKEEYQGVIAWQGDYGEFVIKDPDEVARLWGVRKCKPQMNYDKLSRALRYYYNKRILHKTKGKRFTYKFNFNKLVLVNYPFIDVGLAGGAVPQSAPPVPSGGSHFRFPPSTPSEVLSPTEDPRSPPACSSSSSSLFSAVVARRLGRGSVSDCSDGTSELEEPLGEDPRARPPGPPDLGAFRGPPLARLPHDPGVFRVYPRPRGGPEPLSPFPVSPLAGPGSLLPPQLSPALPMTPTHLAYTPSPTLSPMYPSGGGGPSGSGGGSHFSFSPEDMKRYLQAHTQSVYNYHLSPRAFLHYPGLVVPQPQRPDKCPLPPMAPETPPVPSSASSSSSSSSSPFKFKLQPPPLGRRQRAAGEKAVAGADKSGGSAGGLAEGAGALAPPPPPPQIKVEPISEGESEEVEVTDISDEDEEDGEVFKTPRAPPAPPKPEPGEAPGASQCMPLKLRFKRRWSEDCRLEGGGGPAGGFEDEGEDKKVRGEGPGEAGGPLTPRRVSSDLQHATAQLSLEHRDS
To be noted: protein: recombinant; tags: N-terminal GST; dsDNA, one strand shown. In short, it runs like this: as §1

The target of experiment [12] is T7, ETV3L (Homo sapiens, UniProt Q6ZN32 1-361).
T7 sequence: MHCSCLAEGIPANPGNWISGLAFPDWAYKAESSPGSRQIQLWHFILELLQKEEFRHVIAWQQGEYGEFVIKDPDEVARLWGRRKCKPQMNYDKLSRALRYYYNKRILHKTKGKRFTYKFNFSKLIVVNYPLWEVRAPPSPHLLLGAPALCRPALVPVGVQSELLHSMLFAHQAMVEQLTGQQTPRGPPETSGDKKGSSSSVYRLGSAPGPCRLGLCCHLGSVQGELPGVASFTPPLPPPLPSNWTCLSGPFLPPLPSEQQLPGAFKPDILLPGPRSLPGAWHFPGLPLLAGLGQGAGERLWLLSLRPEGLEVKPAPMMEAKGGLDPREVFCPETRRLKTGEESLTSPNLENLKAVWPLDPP
Particulars: protein: recombinant; tags: N-terminal GST; dsDNA, one strand shown. The gist of the method: as §1

Experiment [13] concerns the target T8, ETS2 (Homo sapiens, UniProt P15036 1-469).
T8 sequence: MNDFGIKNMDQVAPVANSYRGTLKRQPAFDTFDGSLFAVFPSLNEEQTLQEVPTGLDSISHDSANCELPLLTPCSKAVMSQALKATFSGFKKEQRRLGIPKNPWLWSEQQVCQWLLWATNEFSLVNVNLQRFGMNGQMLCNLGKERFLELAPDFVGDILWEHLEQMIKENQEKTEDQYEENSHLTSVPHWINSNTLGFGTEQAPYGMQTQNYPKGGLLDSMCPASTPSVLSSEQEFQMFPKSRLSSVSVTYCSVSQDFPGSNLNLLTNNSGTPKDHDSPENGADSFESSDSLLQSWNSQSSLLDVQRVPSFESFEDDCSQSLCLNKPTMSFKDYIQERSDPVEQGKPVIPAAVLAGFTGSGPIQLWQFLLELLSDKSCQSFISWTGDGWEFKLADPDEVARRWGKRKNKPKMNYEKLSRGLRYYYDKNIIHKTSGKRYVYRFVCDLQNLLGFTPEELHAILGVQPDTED
To be noted: protein: recombinant; tags: N-terminal GST; dsDNA, one strand shown. In short, it runs like this:
as §1

Experiment [14] addresses T9, SPDEF (Homo sapiens, UniProt O95238 1-335).
T9 sequence: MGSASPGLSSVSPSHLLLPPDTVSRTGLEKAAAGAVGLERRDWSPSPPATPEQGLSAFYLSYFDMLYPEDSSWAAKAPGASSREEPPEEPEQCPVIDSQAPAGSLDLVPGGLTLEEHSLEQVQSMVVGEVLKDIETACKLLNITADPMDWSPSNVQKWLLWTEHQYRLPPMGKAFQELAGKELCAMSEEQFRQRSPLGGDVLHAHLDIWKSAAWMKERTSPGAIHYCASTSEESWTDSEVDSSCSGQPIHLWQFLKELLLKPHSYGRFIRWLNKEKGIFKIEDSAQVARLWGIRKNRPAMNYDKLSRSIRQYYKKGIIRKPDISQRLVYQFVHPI
Particulars: protein: recombinant; tags: N-terminal GST; dsDNA, one strand shown. In short, it runs like this:
as §1

Experiment [15] addresses T10, ETV7 (Homo sapiens, UniProt Q9Y603 1-341).
T10 sequence: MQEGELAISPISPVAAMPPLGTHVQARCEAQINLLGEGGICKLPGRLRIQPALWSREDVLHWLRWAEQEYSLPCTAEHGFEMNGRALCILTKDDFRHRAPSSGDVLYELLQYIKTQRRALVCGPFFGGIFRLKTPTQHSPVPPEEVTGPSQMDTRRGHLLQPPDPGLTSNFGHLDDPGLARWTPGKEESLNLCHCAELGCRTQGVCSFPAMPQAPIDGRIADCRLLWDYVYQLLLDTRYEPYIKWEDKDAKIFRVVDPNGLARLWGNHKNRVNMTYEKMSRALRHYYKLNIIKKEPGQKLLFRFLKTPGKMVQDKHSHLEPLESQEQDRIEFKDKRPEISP
To be noted: protein: recombinant; tags: N-terminal GST; dsDNA, one strand shown. In short, it runs like this:
as §1

Experiment [16] has as its target T11, ELF5 (Homo sapiens, UniProt Q9UKW6-2 1-255).
T11 sequence: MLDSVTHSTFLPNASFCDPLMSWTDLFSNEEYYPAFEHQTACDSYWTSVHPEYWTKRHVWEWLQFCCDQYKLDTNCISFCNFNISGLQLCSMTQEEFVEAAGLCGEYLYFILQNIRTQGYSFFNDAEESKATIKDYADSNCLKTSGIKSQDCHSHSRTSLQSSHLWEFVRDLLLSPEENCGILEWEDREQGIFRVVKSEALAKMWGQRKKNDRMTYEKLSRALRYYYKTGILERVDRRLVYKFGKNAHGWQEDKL
To be noted: protein: recombinant; tags: N-terminal GST; dsDNA, one strand shown. The gist of the method: as §1

The target of experiment [17] is T12, ETV3 (Homo sapiens, UniProt P41162-2 1-143).
T12 sequence: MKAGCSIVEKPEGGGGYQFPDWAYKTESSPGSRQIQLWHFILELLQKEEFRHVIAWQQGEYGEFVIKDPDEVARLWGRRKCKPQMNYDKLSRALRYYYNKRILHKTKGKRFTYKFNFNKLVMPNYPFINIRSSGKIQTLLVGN
To be noted: protein: recombinant; tags: N-terminal GST; dsDNA, one strand shown. The gist of the method:
as §1

Experiment [18] deals with ETV6 (Homo sapiens, UniProt P41212 1-452). Particulars: protein: recombinant; tags: N-terminal GST; dsDNA, one strand shown. In short, it runs like this: as §1
Sequence of ETV6 (P41212 whole entry): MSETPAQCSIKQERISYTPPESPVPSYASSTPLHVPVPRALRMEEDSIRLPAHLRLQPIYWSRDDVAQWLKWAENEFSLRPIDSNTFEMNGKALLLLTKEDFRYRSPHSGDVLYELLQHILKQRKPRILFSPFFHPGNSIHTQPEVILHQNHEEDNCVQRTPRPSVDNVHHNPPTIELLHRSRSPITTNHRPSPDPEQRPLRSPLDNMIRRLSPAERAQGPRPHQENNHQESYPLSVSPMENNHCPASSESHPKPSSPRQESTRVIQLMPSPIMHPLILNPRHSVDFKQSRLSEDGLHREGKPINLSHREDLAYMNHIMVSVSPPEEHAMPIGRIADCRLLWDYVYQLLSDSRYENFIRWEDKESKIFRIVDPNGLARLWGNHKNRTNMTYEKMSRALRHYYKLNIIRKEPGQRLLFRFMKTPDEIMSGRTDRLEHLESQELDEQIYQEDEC

Sequence of ETV1 (P50549 whole entry): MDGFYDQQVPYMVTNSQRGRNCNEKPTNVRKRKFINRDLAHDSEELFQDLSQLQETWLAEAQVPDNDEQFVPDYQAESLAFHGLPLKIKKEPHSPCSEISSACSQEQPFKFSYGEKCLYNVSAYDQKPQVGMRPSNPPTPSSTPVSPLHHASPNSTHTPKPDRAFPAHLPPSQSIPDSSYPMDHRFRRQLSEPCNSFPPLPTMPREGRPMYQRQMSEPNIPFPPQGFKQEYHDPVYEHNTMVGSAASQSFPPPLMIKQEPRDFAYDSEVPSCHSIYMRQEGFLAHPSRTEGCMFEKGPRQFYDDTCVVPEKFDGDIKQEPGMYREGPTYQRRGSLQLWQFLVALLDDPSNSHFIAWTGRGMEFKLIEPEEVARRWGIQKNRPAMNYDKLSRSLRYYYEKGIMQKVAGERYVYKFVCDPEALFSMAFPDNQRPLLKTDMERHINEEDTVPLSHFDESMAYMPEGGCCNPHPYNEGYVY
Sequence of HSF1 (Q00613 whole entry): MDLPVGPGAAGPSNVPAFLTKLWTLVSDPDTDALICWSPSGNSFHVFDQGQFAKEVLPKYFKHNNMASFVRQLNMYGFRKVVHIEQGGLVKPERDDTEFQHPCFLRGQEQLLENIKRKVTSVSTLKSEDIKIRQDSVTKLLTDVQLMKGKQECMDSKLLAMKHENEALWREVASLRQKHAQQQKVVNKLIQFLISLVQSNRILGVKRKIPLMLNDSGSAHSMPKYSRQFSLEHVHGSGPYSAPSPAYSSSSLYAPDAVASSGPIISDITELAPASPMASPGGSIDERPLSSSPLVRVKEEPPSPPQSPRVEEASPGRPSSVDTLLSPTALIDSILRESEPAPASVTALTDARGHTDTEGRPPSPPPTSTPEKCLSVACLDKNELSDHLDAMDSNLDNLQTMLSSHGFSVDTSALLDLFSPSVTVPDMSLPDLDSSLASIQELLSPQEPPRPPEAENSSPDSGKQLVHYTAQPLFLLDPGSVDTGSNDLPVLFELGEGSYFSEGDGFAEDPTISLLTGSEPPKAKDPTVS
Sequence of ELF4 (Q99607 whole entry): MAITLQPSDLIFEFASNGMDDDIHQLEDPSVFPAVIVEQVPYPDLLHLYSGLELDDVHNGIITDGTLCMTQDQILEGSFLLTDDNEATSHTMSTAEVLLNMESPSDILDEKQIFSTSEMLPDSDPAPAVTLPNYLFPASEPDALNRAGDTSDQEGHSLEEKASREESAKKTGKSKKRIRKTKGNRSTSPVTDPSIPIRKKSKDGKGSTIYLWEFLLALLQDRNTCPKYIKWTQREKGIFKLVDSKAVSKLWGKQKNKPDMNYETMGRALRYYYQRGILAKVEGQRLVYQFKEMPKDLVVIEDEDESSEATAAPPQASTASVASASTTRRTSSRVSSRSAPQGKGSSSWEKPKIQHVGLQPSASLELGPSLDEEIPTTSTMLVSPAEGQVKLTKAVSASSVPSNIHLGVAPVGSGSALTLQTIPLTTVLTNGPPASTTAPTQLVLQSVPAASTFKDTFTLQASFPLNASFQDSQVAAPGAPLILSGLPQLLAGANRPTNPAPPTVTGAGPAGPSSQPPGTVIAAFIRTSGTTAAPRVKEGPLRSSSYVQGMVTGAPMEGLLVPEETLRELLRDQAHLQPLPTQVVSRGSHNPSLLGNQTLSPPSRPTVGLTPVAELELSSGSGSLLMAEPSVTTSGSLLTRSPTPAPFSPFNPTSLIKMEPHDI
Sequence of ETV5 (P41161 whole entry): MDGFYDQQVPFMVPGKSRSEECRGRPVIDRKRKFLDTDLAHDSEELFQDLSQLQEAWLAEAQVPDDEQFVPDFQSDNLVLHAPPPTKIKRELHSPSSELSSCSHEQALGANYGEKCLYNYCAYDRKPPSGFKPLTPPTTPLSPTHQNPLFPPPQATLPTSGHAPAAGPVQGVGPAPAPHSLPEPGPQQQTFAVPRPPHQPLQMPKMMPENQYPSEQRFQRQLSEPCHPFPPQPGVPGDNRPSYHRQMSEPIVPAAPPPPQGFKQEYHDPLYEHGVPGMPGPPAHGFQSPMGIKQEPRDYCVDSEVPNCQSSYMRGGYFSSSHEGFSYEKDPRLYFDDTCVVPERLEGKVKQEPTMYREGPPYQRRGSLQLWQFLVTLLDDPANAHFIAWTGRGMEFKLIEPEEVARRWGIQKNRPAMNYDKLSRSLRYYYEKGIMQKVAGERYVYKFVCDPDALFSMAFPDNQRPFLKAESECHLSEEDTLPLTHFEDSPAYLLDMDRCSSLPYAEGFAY
Sequence of CRX (O43186 whole entry): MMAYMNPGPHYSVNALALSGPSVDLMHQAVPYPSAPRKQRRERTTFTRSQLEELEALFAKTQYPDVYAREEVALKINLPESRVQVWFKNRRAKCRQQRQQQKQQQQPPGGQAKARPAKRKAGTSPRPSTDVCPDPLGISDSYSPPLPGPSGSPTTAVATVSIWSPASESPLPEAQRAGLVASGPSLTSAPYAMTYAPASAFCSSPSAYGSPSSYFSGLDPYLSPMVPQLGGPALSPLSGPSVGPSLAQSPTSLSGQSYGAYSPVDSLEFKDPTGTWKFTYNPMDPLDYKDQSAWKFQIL

As for GCTCTA, the binding signal is 1.15 fold enrichment (6-mer frequency, TF over GST control) in experiment [1]; 1.21 fold enrichment (6-mer frequency, TF over GST control) in experiment [2]; 1.34 fold enrichment (6-mer frequency, TF over GST control) in experiment [3]; 1.26 fold enrichment (6-mer frequency, TF over GST control) in experiment [4]; 1.21 fold enrichment (6-mer frequency, TF over GST control) in [5]; 1.07 fold enrichment (6-mer frequency, TF over GST control) in experiment [6]. The binding signal in [7] is 1.19 fold enrichment (6-mer frequency, TF over GST control); in [8] it was 1.28 fold enrichment (6-mer frequency, TF over GST control); in experiment [9], 1.36 fold enrichment (6-mer frequency, TF over GST control); in experiment [10], 1.11 fold enrichment (6-mer frequency, TF over GST control); in [11], 1.27 fold enrichment (6-mer frequency, TF over GST control); in experiment [12], 1.24 fold enrichment (6-mer frequency, TF over GST control). Also, the binding signal in experiment [13] was 1.16 fold enrichment (6-mer frequency, TF over GST control); in experiment [14] it was 1.15 fold enrichment (6-mer frequency, TF over GST control); in experiment [15], 1.19 fold enrichment (6-mer frequency, TF over GST control); in experiment [16], 1.14 fold enrichment (6-mer frequency, TF over GST control); in experiment [17], 1.1 fold enrichment (6-mer frequency, TF over GST control); in experiment [18] it was 1.09 fold enrichment (6-mer frequency, TF over GST control).

(Values after article PMC7862700, “An all-to-all approach to the identification of sequence-specific readers for epigenetic DNA modifications on cytosine”.)
